The entries come from a sample that favours hits as a whole.
Pf Dd2 inh = qHTS Primary assay for Inhibitors of Plasmodium falciparum Dd2 growth in vitro | P. falciparum Dd2 growth, SYBR Green, 72 h | Potency, µM (highest dose often 28.9 µM), without a hit: at the highest dose activity, negative = inhibition, most hits filed as inhibitors | 120,000 tested, 4.3% active | AID 1347417, 2020; active = well fitted inhibition curve with a large enough effect;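 note: plate controls were DMSO vehicle for no effect and reference drug for full effect; nearly all actives have a fitted effect of over 65% in size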
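Readout: SYBR Green fluorescence, 485 nm excitation, 535 nm emission, after ~16 h lysis at 37C. Before that, Dd2-infected red cells (2.5% hematocrit) grew 72 h with compound, 29 uM top final concentration.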
Numbers without * were called inactive; i = inactive; [ ] = remark or other dose. Potency is the fitted concentration of half-maximal effect.

SMILES	Pf Dd2 inh
Cc1ccc(Cl)cc1N1CCN(C(=O)c2cnn(-c3ccc(Cl)cc3)c2C2CCNCC2)CC1	10µM*
Cc1cccc(NC(=O)CSc2nc(-c3cccc(C)c3)nc3c2Cc2c(CO)cnc(C)c2O3)c1	8.9µM*
Cc1nnc(N2CCN(C(=O)NCCC(C)C)CC2)c2nn(-c3ccc(Cl)cc3)c(C)c12	1%
COc1ccc(CCNC(=O)c2cc3cn(C(C)C)cc3s2)cc1OC	8.9µM*
COc1ccc(-c2cc(C[C@@H]3CC[C@H](O)[C@@H](CN(Cc4ccccc4OC)Cc4ccccc4OC)O3)no2)cc1	-19%
COCCN1C(=O)CO[C@H]2CN(C(=O)Nc3ccc(F)cc3)C[C@H]21	18%[44.1 µM]
CCc1ccc2nc(N3CCN(C(=O)C4CC4)CC3)sc2c1	i
Cc1ccc(CN2CCC(CNc3nccc(-c4ccccn4)n3)CC2)o1	i
COc1ccc(-c2ccnc(N[C@H]3CO[C@H]4[C@@H]3OC[C@H]4OC(=O)Nc3cccc(C(C)=O)c3)n2)cc1	-28%
O=C(NC1C[C@H]2CC[C@@H](C1)N2C(=O)CCC1CCCC1)c1ccncc1 (some centres undefined)	-25%
Cc1ccc(CN2CCC[C@H]2C(=O)N2CCCCCCNC(=O)CC2)o1	i
COC(=O)c1ccc(N2C[C@H]3OC(=O)N(Cc4ccccc4OC)[C@H]3C2)nc1	-6%
CC(NC(=O)c1ccccc1)c1nc2ccccc2n1Cc1ccc(Cl)cc1 (centres undefined)	-15%
CC(C)Cc1cc(CNC(=O)[C@H]2CNC[C@H](C(=O)N3CCCC3)C2)no1	16%
COc1cc2c(=O)c(C(=O)c3ccc(C)c(C)c3)cn(Cc3ccc(F)cc3)c2cc1OC	4.5µM*
O=C1CCN(S(=O)(=O)c2ccccc2)CCCN(C(=O)C2CCOCC2)CCN1	0%
CCOc1ccccc1C(=O)Nc1ccc(S(=O)(=O)Nc2nc(C)cc(C)n2)cc1	-4%
COc1ccc(-c2noc(-c3nc(-c4ccccc4F)no3)n2)cc1OC	22%
CS(=O)(=O)N1CCC(OC2CCN(C(=O)Nc3cccc(F)c3)CC2)CC1	i
CCNC(=O)c1cccc2c1CCN2C(=O)Nc1ccc(C)cc1	i
COc1ccc(NC(=O)[C@@H]2C[C@@H](c3ccc(F)cc3)N([S+](=O)([O-])c3ccccc3)C2)cc1	8.9µM*
O=C1COc2ccc(-c3ccccc3)nc2CN1	-11%[44.1 µM]
Cc1cc(C)c(CNC(=O)c2cc(-c3cccc4[nH]ccc34)cc3ncn(C)c23)c(=O)[nH]1	i
CC(C)CN1CC[C@H]2COC(=O)N2c2cc(F)ccc2C1	i
CC(C)Oc1ccccc1CN1CCC2(CC1)CC(O)CCO2 (centres undefined)	5µM*
SMILES	Pf Dd2 inh
Cc1ccc(-n2c(C)cc(/C=C(\C#N)C(=O)Nc3ccc(C)c(C)c3)c2C)cc1	2%
CN(CC1CCCCC1)C1CCc2ccccc2C1 (centres undefined)	-24%[44.1 µM]
COc1ccc(OCC(=O)N2CCC(Cc3nc(-c4ccc(OC)cc4)no3)CC2)cc1	11µM*
CCN(CC)C(=O)[C@@H]1CCC[C@@H](NC(=O)c2cc(C)on2)CN(C)C(=O)C1	-10%[44.1 µM]
Cc1ccc(C(=O)N(Cc2ccco2)Cc2sccc2C)cc1	-6%
COc1ccc(-c2ccccc2)cc1N1C(=O)[C@@H]2C[C@H]1CN2C(=O)C1(N)CC1	-1%
Cc1ccc(-c2nnc(Nc3ccc(F)cc3)c3ccccc23)cc1S(=O)(=O)NC(C)C	11µM*
CNC(=O)C1CCC(Cn2c(=O)c3sccc3n(CC(=O)N3CCC(C)CC3)c2=O)CC1 (centres undefined)	8%
COC(=O)c1scc(-c2ccc(C)cc2)c1S(=O)(=O)Nc1cc(C)c(Cl)cc1OC	8.9µM*
O=C(NCc1nnc2c(-c3nc(C4CC4)no3)cccn12)c1c[nH]c2ccccc12	-8%
CCn1nccc1C(=O)NCCc1ncc(C)n1C1CC1	-3%
Cc1ccc(CN2C(=O)NC3(CCCN(C(=O)c4cccc(C)c4)C3)C2=O)cc1 (centres undefined)	31%
O=C(CSc1nncn2c1cc1occc12)Nc1ccc(F)c(Cl)c1	-30%
O=C(C1CCCN1c1nc2ncccc2o1)N1CCOCC1 (centres undefined)	22%[44.1 µM]
COc1cc(Nc2nc(SCC(=O)c3ccc(Cl)c(Cl)c3)nc3ccccc23)cc(OC)c1	-7%
O=C(NCc1ccc(F)cc1)c1cc(C2CC2)nc2onc(C3CCCN3)c12 (centres undefined)	-12%
CCOc1ccc2nc(N(Cc3cccnc3)C(C)=O)sc2c1	i
OC1CN(Cc2ccccc2)CCN(Cc2ccc3[nH]ccc3c2)C1 (centres undefined)	-19%
CC1CN(C(=O)N2CCC(C(=O)NCCC3=CCCCC3)CC2)c2ccccc2O1 (centres undefined)	-11%
O=C1NCCCCCCN(Cc2ccncc2)[C@@H]2CN(Cc3ccccn3)CC[C@@H]12	i
CCOc1ccc(CCNC(=O)c2cc3c(=O)n(CC)c4ccccc4c3s2)cc1OCC	11%
CNC(=O)N1C[C@@H](CN(C)C)[C@H](NS(=O)(=O)c2ccc(F)cc2F)C1	18%
COCC1CN(Cc2cccc(OC(F)(F)F)c2)CC12CCNCC2 (centres undefined)	1.3µM*
COc1ccc(NC(=O)Cn2nc3c(cc2=O)CN(C(C)=O)CC3)cc1Cl	11%
CC(C)C1CN(C(=O)CN2CCCCC2=O)CCCN1Cc1ccc(F)cc1 (centres undefined)	-10%
SMILES	Pf Dd2 inh
CC(=O)N1CCCC(c2nn(C)c(=O)n2Cc2ccccc2)C1 (centres undefined)	i
CC(C)CCNC(=O)N1CCC(N2CC3CC(C2)[C@H]2CCCC(=O)N2C3)CC1 (some centres undefined)	3%
O=C(c1ccc(Cl)cc1)N1CC2(CCN(CC3CC3)C2)Cc2ccccc21 (centres undefined)	6.3µM*
O=C(NCC1CC1)c1cccc(OC2CN(C3CCSCC3)C2)c1	-9%
CN(C1CCOCC1)C1CCN(C(=O)C2CCCCC2)CC1	i
COc1ccc(C2Cn3nnc(C(=O)Nc4cc(C)ccc4F)c3CO2)cc1 (centres undefined)	11µM*
C#CCNC(=O)C[C@@H]1c2nc(NC(=O)c3ccc(F)cc3)sc2C[C@@H]2[C@](C)(CO)[C@H](O)CC[C@]21C	-13%
CCOc1ccc2c(c1)c(=O)c(C(=O)c1ccc(CC)cc1)cn2CC(=O)Nc1ccccc1OC	-7%
COc1ccc(C(=O)Nc2nc3c(s2)C[C@@H]2[C@](C)(CO)[C@H](O)CC[C@@]2(C)[C@@H]3CC(=O)NCc2ccco2)cc1	2µM*
CSc1ncc(C(=O)N2CCC(c3nccn3CCN(C)C)CC2)cn1	3%
O=C1N(C2CCN(Cc3ccc(C(F)(F)F)cc3)CC2)Cc2cccn21	-20%
COc1ccc(-c2nc(C)nc3c2CCN(Cc2cc(C)on2)CC3)cc1	-13%
CCCCN1C(=O)c2[nH]nc(-c3ccccc3O)c2C1c1ccc(OCc2ccccc2)cc1 (centres undefined)	1.4µM*
